sdo1 growth: restores growth of sdo1-depleted yeast; S. cerevisiae sdo1-depleted JHY4D growth rescue, OD600 30 h; active compounds read high; pdr5 snq2 efflux-pump mutant strain; z-score at 10 µM; actives 0.21% (n = 140,000); AID 817;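 active = z-score above 3 at both the 24 hr and the 30 hr optical density reads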;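 also: z-score against mean and SD of all compound wells on the same plate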
CD11b adhes inh: CD11b/CD18-fibrinogen binding inhibition | P05107+P11215 | K562 CD11b/CD18 adhesion to fibrinogen, ATPlite luminescence; Mn2+ added to activate the integrin | inhibition, % at 10 µM | actives 0.54% (n = 93,000) | AID 1497;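 active = primary inhibition of 50% or more at 10 µM, then 40% or more on retest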
Target sequence (P05107 whole entry, looked up, other chains not shown): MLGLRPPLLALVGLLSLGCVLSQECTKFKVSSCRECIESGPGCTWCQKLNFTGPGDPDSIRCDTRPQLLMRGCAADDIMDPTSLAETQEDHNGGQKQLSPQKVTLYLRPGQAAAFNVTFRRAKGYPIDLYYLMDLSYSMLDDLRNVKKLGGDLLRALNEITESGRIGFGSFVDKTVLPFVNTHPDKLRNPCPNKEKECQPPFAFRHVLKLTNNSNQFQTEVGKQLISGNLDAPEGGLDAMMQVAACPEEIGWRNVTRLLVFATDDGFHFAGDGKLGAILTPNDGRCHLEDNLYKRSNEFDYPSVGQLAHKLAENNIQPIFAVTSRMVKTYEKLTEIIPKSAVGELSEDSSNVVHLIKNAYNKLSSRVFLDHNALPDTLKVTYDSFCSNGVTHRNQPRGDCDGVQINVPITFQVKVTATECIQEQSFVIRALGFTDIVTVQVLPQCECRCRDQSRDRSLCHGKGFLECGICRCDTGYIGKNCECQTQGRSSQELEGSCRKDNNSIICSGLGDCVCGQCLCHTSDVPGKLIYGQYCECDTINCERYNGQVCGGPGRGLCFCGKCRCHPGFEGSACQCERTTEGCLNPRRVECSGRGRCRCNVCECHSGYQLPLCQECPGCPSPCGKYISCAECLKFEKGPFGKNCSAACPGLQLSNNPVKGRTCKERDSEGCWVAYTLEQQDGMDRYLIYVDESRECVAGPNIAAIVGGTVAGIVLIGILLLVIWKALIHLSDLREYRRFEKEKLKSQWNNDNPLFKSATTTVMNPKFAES
Phagocyt inh: blocks phagocytosis by macrophages | J774A.1 macrophage IgG-bead phagocytosis, imaging | inhibition, % at 5 µM | actives 0.07% (n = 110,000) | AID 1029;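 active = inhibition above the mean of the plate negative controls plus 5 SD, cut at about 13% in these data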;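 also: phagocytic index as fraction of beads internalized from green versus red external bead signal; plate controls were DMSO negative control for no effect and cytochalasin-D positive control for full effect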
Mac1 fbg enh: enhancers of human CD11b/CD18 binding to fibrinogen | P05107+P11215 | activation, % at 10 µM | K562 CD11b/CD18 adhesion to fibrinogen, ATPlite luminescence | actives 0.07% (n = 93,000);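 active = 10 µM primary screen giving 50% or more activity, confirmed by 40% or more on retest at that dose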
* hit, by the source's call; . = no result given; + = active, no number; [ ] = another dose, or the depositor's remark. A selection: hits, their analogues and other compounds. The true share with any hit is near 0.71%.

SMILES	sdo1 growth	CD11b adhes inh	Phagocyt inh	Mac1 fbg enh
O=C(c1ccccc1)C1C(=O)c2ccccc2C1=O	1.1	8	0	-3
NS(=O)(=O)c1ccc(NCc2cc(Cl)ccc2OCc2ccccc2F)cc1	-1.1	22	-2	-11
O=C(C1CCN(S(=O)(=O)N2CCOCC2)CC1)N1CCN(c2ccccc2)CC1	1.3	2	3	-3
Cc1cc(=O)n2[nH]c(-c3ccc(C(C)(C)C)cc3)cc2n1	1.2	10	-1	-3
O=C1NC(=O)/C(=C\c2ccccc2Oc2ccc(F)c(F)c2)S1	-0.72	85*	1	-8
O=S(=O)(NCc1ccncc1)c1ccc(Br)s1	0.4	98*	-2	-11
CC(C)(C)NC(=O)NC(=O)COC(=O)COc1ccc2c(c1)CCC2	0.23	12	-1	-1
O=C(Nc1ncc(Br)s1)C(Cc1ccccc1)n1cccc1 (centres undefined)	-2.6	79*	.	-7
CCn1c(C)cc(/C=C2\SC(=O)N(CC(=O)Nc3ccc(C)c(C)c3)C2=O)c1C	-1.9	.	.	.
Cc1ccc(NC(=S)N2CCC(c3nc4ccccc4s3)CC2)cc1	-1.4	16	-1	2
CCc1ccc(C(=O)COc2ccc(NC(C)=O)cc2)cc1	-0.58	-28	0	0
COc1ccc(C2CC2/C(C)=N/OC(=O)c2cccs2)cc1 (centres undefined)	-1.5	-10	0	-1
S=C(NCCc1ccccc1)NCc1cccs1	-0.06	.	2	.
NS(=O)(=O)c1ccc(Cc2ncc(C(F)(F)F)cc2Cl)s1	1.5	2	.	-4
Cc1ccc(Cl)cc1NC(=O)CC(O)(C(F)(F)F)C(F)(F)F	-1.2	98*	-6	-10
CCc1nc2c(cnn2-c2ccc(F)cc2)c(=O)n1-c1ccc(N2CCC(C)CC2)cc1	-1	76*	0	-4
CCc1ccc(OCC(=O)NC(NC(=S)Nc2ccc(C)cc2C)C(Cl)(Cl)Cl)cc1 (centres undefined)	-0.08	-4	-1	50*
CC1CC(C)CN(S(=O)(=O)c2cc(C(=O)O)c(Cl)s2)C1 (centres undefined)	1.1	.	-2	.
O=C(Nc1ccncc1)c1ccc2c(c1)C(=O)N(C1CCCCC1)C2=O	-1.2	86*	0	-7
Nc1nc(Nc2ccc(Cl)cc2)nc2ccccc12	-1.6	85*	0	-4
COc1ccc(C(=O)/C=C/Nc2ccc(C)cn2)cc1OC	0.32	.	.	.
CC(=O)NC(=S)Nc1ccc(NC(=O)COc2ccc(Cl)cc2Cl)cc1	-1.3	12	.	53*
CCNC(=S)NNC(=O)c1cc(-c2cccc(C)c2)nc2ccccc12	0.23	60*	-1	-5
CC(=O)Nc1ccc(NC(=O)CSC2=NCCS2)cc1	1.2	-17	3	-4
CC(=O)c1ccc(N2CCN(C(=O)c3ccco3)CC2)c(F)c1	-1.2	6	+	-1
SMILES	sdo1 growth	CD11b adhes inh	Phagocyt inh	Mac1 fbg enh
CCOC(=O)c1[nH]c2ccc(Br)cc2c1NC(=O)CNC	-0.77	-2	-1	104*
Cn1c(=O)[nH]c(=O)c2c1nc(N1CCCCCC1)n2CCCSc1nnnn1-c1ccccc1	-0.75	.	.	.
CC1=CC(C)(C)N(S(=O)(=O)c2ccc(F)cc2)c2ccccc21	-0.48	19	-1	-1
Cn1nnc2cc(C(=O)Nc3cccnc3)ccc21	1.6	2	-1	-4
Cc1nnc(NC(=O)c2sc3ccccc3c2Cl)s1	-1.3	70*	-1	-5
Cc1ccc(-c2nn3c(C)nnc3s2)cc1NC(=O)c1ccc(-c2cccc(Cl)c2)o1	-1.9	-15	1	88*
O=C(O)c1cnc(-c2ccccc2)nc1Sc1ccc(Cl)cc1	-0.55	90*	.	-12
CC(C)NS(=O)(=O)c1ccc(OCC(=O)NCC2CCCO2)c(Cl)c1 (centres undefined)	0.47	11	0	-2
COc1ccccc1C1(CC(=O)N2CCCCC2)CCOC(C(C)C)C1 (centres undefined)	-1.3	-4	0	-6
O=C(/C=C/c1cccnc1)c1ccc(NC(=O)c2cccc(Br)c2)cc1	-0.13	-12	0	72*
Cn1c(N)c(C(=O)CCl)c(=O)n(C)c1=O	-0.71	4	0	-4
CCCc1ccc(Oc2cn[nH]c2-c2ccc(O)c(C)c2O)cc1	-2.6	101*	0	-11
Cc1ccc(S(=O)(=O)N2CCC(C(=O)Nc3nnc(C45CC6CC(CC(C6)C4)C5)s3)CC2)cc1	0.15	4	-4	1
Cc1ccc2nc(/C(C#N)=C\c3ccc([N+](=O)[O-])o3)[nH]c2c1	-2.2	2	33*[fluoresces]	-2
C=CC[n+]1c(-c2ccc(OCC)cc2)csc1NNC(=O)Nc1ccccc1	-0.86	86*	0	-8
Cc1ccc(Cl)cc1N1CCN(C(=O)c2cc3c(=O)n(C)c4ccccc4c3n2C)CC1	-2	86*	0	-7
NS(=O)(=O)c1ccc(NCc2ccccc2OCc2ccc(F)cc2)cc1	-1.4	65*	-1	-6
CC(C)(C)OC(=O)N[C@@H](Cc1ccccc1)c1nnc(S(=O)(=O)Cc2ccccc2)o1	-1.9	39	4	-2
CC1(C(=O)OCC(=O)c2c[nH]c3ccccc23)CC1(Cl)Cl (centres undefined)	-1.6	0	0	-3
O=C(O)C(Cc1ccccc1)N1C(=O)/C(=C/c2cccc3ccccc23)SC1=S (centres undefined)	1.9	91*	0	-5
O=C(NCc1ccco1)c1sc(=S)n2c1[nH]c(=O)c1ccccc12	-0.22	96*	1	-10
CC(C)c1ccc(S(=O)(=O)/N=C2/C=C(Sc3ncn[nH]3)C(=O)c3ccccc32)cc1	-0.18	102*	0	-4
CCOC(=O)CCS(=O)(=O)c1ccc(-c2ccc(S(=O)(=O)CCC(=O)OCC)cc2)cc1	-0.72	11	1	3
CN(C(=O)COC(=O)CNC(=O)C12CC3CC(CC(C3)C1)C2)C1CCS(=O)(=O)C1 (centres undefined)	0.93	.	0	.
CN(c1ccc(C(=O)Nc2ccccc2C(F)(F)F)cc1)S(C)(=O)=O	1.1	-2	54*	2
SMILES	sdo1 growth	CD11b adhes inh	Phagocyt inh	Mac1 fbg enh
CCOC(=O)CSc1nnc(NC(=O)c2cccc([N+](=O)[O-])c2)s1	0.3	54	-9	-4
Cc1cccc(C(=O)Nc2ccc(C(=O)/C=C/c3cccnc3)cc2)c1	-1.1	.	0	.
O=C(COc1ccc(Cl)cc1Cl)Nc1ccccn1	-0.98	99*	-3	-10
C/C(=N\N1CCN(c2ccccc2)CC1)c1ccco1	0.8	.	2	.
O=c1c2ccccc2nc(N/N=C/c2c(O)ccc3ccccc23)n1O	-0.35	58*	0	-6
COc1cccc(C(=O)N/N=C/c2cn[nH]c2-c2ccc(OC)cc2OC)c1	0.2	.	.	.
C=CC[C@H]1CC(Cc2ccccc2)=C[C@H](CC=C)N1	-0.08	.	-1	.
Cc1ccccc1OCCCCc1c(C)n[nH]c1C	-2.5	90*	0	-6
O=C1c2cccnc2C(=O)N1Cc1ccccc1	0.16	.	.	.
O=C(/C=C/c1ccccc1)C1C(=O)c2ccccc2C1=O	-1.3	87*	.	-7

Compound activity (PubChem BioAssay)
